{"source": "paper PMC8384837", "about": "“Expanding the binding specificity for RNA recognition by a PUF domain”", "experiment_in_all_cases": "yeast three-hybrid, YBZ-1, SC-Leu-His + 0.5 mM 3-AT, 4 days", "settings_in_all_cases": "tags: N-Gal4 AD-HA kept; label: inside an RPR1-promoter hybrid RNA with tandem MS2 sites; ssRNA", "key": {"PUM1 PUF domain R5-LSR": {"biological_target": "PUM1 PUF domain R5-LSR (Homo sapiens, UniProt Q14671 828-1176, C1007L;R1008S;Q1011R)", "summary_of_the_method": "(§1)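 The interaction score is the log change in variant frequency from input to selection. Scores were computed in log2 with a pseudocount of 1 for absent variants, using Illumina sequencing of PCR-amplified repeat regions. The input came from four days on SC-Leu and the selection from four days on SC-Leu-His + 0.5 mM 3-AT. The cells were strain YBZ-1 (LexA–MS2 coat fusion, HIS3 reporter) co-expressing Pumilio-1 PUF domain libraries and matching RNA elements from a centromeric plasmid.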"}, "PUM1 PUF domain R6-RFG": {"biological_target": "T1, PUM1 PUF domain R6-RFG (Homo sapiens, UniProt Q14671 828-1176, N1043R;Y1044F;Q1047G)", "T1 sequence": "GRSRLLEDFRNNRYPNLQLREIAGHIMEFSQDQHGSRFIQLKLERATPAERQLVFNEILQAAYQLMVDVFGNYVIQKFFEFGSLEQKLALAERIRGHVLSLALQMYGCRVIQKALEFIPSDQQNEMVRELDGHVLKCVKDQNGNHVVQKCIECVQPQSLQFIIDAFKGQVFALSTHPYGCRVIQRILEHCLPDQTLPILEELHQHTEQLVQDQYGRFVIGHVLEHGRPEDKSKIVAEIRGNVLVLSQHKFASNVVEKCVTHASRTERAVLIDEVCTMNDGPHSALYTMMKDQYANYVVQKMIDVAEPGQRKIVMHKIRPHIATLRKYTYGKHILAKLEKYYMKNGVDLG", "summary_of_the_method": "as §1"}, "PUM1 PUF domain R6-YHR": {"biological_target": "T2, PUM1 PUF domain R6-YHR (Homo sapiens, UniProt Q14671 828-1176, N1043Y;Y1044H;Q1047R)", "T2 sequence": "T1 sequence with R216Y, F217H, G220R", "summary_of_the_method": "as §1"}, "PUM1 PUF domain R4-SRA": {"biological_target": "PUM1 PUF domain R4-SRA (Homo sapiens, UniProt Q14671 828-1176, N971S;H972R;Q975A)", "summary_of_the_method": "as §1"}, "PUM1 PUF domain R6-KWA": {"biological_target": "T3, PUM1 PUF domain R6-KWA (Homo sapiens, UniProt Q14671 828-1176, N1043K;Y1044W;Q1047A)", "T3 sequence": "T1 sequence with R216K, F217W, G220A", "summary_of_the_method": "as §1"}, "PUM1 PUF domain R6-SHK": {"biological_target": "T4, PUM1 PUF domain R6-SHK (Homo sapiens, UniProt Q14671 828-1176, N1043S;Y1044H;Q1047K)", "T4 sequence": "T1 sequence with R216S, F217H, G220K", "summary_of_the_method": "as §1"}, "PUM1 PUF domain R6-LHS": {"biological_target": "T5, PUM1 PUF domain R6-LHS (Homo sapiens, UniProt Q14671 828-1176, N1043L;Y1044H;Q1047S)", "T5 sequence": "T1 sequence with R216L, F217H, G220S", "summary_of_the_method": "as §1"}, "PUM1 PUF domain R8-RHC": {"biological_target": "PUM1 PUF domain R8-RHC (Homo sapiens, UniProt Q14671 828-1176, N1122R;Y1123H;Q1126C)", "summary_of_the_method": "as §1"}, "PUM1 PUF domain R8-KRI": {"biological_target": "PUM1 PUF domain R8-KRI (Homo sapiens, UniProt Q14671 828-1176, N1122K;Y1123R;Q1126I)", "summary_of_the_method": "as §1"}, "PUM1 PUF domain R2-DWI": {"biological_target": "PUM1 PUF domain R2-DWI (Homo sapiens, UniProt Q14671 828-1176, N899D;Y900W;Q903I)", "summary_of_the_method": "as §1"}}, "note": "Changes are numbered by the printed parent chain.", "data": [{"sequence": "GGCUAGAACUAGUGGAUCCCCCGGCGCCCGGCGGCUCGAGCCCGGGUAAGUGUCAAUAGUCUGCAUGCCGCCGGGCGCCAUGCCUGCAGGUCGACUCUAGAAAACAUG", "values": [{"measurement": "binding signal", "setting": "PUM1 PUF domain R5-LSR", "result": "2.6 log2 enrichment (interaction score)"}]}, {"sequence": "GGCUAGAACUAGUGGAUCCCCCGGCGCCCGGCGGCUCGAGCCCGGGUAAGUGUAAAUAGUCUGCAUGCCGCCGGGCGCCAUGCCUGCAGGUCGACUCUAGAAAACAUG", "values": [{"measurement": "binding signal", "setting": "PUM1 PUF domain R6-RFG", "result": "3.56 log2 enrichment (interaction score)"}, {"measurement": "binding signal", "setting": "PUM1 PUF domain R6-YHR", "result": "4.05 log2 enrichment (interaction score)"}, {"measurement": "binding signal", "setting": "PUM1 PUF domain R4-SRA", "result": "4.71 log2 enrichment (interaction score)"}, {"measurement": "binding signal", "setting": "PUM1 PUF domain R6-KWA", "result": "2 log2 enrichment (interaction score)"}, {"measurement": "binding signal", "setting": "PUM1 PUF domain R6-SHK", "result": "3.34 log2 enrichment (interaction score)"}, {"measurement": "binding signal", "setting": "PUM1 PUF domain R6-LHS", "result": "2.24 log2 enrichment (interaction score)"}, {"measurement": "binding signal", "setting": "PUM1 PUF domain R8-RHC", "result": "3.41 log2 enrichment (interaction score)"}, {"measurement": "binding signal", "setting": "PUM1 PUF domain R5-LSR", "result": "0.51 log2 enrichment (interaction score)"}]}, {"sequence": "GGCUAGAACUAGUGGAUCCCCCGGCGCCCGGCGGCUCGAGCCCGGGUAAGCGUAAAUAGUCUGCAUGCCGCCGGGCGCCAUGCCUGCAGGUCGACUCUAGAAAACAUG", "values": [{"measurement": "binding signal", "setting": "PUM1 PUF domain R8-KRI", "result": "2.91 log2 enrichment (interaction score)"}, {"measurement": "binding signal", "setting": "PUM1 PUF domain R8-RHC", "result": "4.55 log2 enrichment (interaction score)"}]}, {"sequence": "GGCUAGAACUAGUGGAUCCCCCGGCGCCCGGCGGCUCGAGCCCGGGUAAGUGUAUAUAGUCUGCAUGCCGCCGGGCGCCAUGCCUGCAGGUCGACUCUAGAAAACAUG", "values": [{"measurement": "binding signal", "setting": "PUM1 PUF domain R4-SRA", "result": "1.92 log2 enrichment (interaction score)"}]}, {"sequence": "GGCUAGAACUAGUGGAUCCCCCGGCGCCCGGCGGCUCGAGCCCGGGUAAGUGUACAUAGUCUGCAUGCCGCCGGGCGCCAUGCCUGCAGGUCGACUCUAGAAAACAUG", "values": [{"measurement": "binding signal", "setting": "PUM1 PUF domain R4-SRA", "result": "1.76 log2 enrichment (interaction score)"}]}, {"sequence": "GGCUAGAACUAGUGGAUCCCCCGGCGCCCGGCGGCUCGAGCCCGGGUAAGUGCAAAUAGUCUGCAUGCCGCCGGGCGCCAUGCCUGCAGGUCGACUCUAGAAAACAUG", "values": [{"measurement": "binding signal", "setting": "PUM1 PUF domain R6-KWA", "result": "4.16 log2 enrichment (interaction score)"}]}, {"sequence": "GGCUAGAACUAGUGGAUCCCCCGGCGCCCGGCGGCUCGAGCCCGGGUAAGUGAAAAUAGUCUGCAUGCCGCCGGGCGCCAUGCCUGCAGGUCGACUCUAGAAAACAUG", "values": [{"measurement": "binding signal", "setting": "PUM1 PUF domain R6-KWA", "result": "2.73 log2 enrichment (interaction score)"}]}, {"sequence": "GGCUAGAACUAGUGGAUCCCCCGGCGCCCGGCGGCUCGAGCCCGGGUAAGUGUAAAAAGUCUGCAUGCCGCCGGGCGCCAUGCCUGCAGGUCGACUCUAGAAAACAUG", "values": [{"measurement": "binding signal", "setting": "PUM1 PUF domain R2-DWI", "result": "6.3 log2 enrichment (interaction score)"}]}]}
